Test results as given in PubChem BioAssay (NCI).
This is part of a sample that, as a whole, favours compounds with a hit. Of some 83,000 tested, about 20% had one in any assay.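 Single-dose data. Exposure time 48 hours. Values below 10 considered active.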 A number with no mark means an inactive call. Activity calls are given as the source filed them.

How the values were obtained:
Assay in all cases: NCI-60 one-dose screen, 48 h (100 = growth as untreated, 0 = no growth, -100 = all killed)
Settings in all cases: 10 µM unless noted
[1] = test system: T-47D breast
[2] = test system: BT-549 breast
[3] = test system: MDA-MB-435 melanoma
[4] = test system: SW-620 colon
[5] = test system: MCF7 breast
[6] = test system: HCT-116 colon
[7] = test system: HCC-2998 colon
[8] = test system: KM12 colon
[9] = test system: MDA-MB-468 breast

Row | Compound | growth [1] | growth [2] | growth [3] | growth [4] | growth [5] | growth [6] | growth [7] | growth [8] | growth [9]
1 | Cc1cc(C(NC(=O)C2CC3(CC(Nc4cccc5c4C(=O)N(C4CCC(=O)NC4=O)C5=O)C3)C2)c2ccc3c(c2)OC(F)(F)O3)c(O)c2ncccc12 (stereo unspecified) | 11.5% | 9.92% (active) | 28.5% | 25.6% | 8.12% (active) | 15.6% | 36.6% | 17.5% | -30.6% (active)
2 | COc1cc(CNC(=O)[C@]23CCC(C)(C)CC2C2=CCC4[C@@]5(C)CCC(OC(C)=O)C(C)(C)C5CC[C@@]4(C)[C@]2(C)CC3)ccc1OCc1cn(-c2ccc(Cl)cc2Cl)nn1 (stereo partly specified) | 85.1% | 118% | 105% | 106% | 86.5% | 98.2% | 122% | 101% | 112%
3 | O=C(N/N=C/c1occc1Br)c1[nH]c2ccc(Br)cc2c1-c1ccccc1 | -77% (active) | -89.4% (active) | -90.4% (active) | -86.3% (active) | -66.9% (active) | -74.5% (active) | -89.6% (active) | -46.6% (active) | -75.1% (active)
4 | CC(C)C[C@H](NC(=O)CNC(=O)C[C@H]1O[C@@H]2OC3(C)CC[C@H]4[C@H](C)CC[C@@H]([C@H]1C)[C@@]24O3)B(O)O | -30.8% (active) | -87% (active) | -71.1% (active) | -0.307% (active) | 20.3% | -67.2% (active) | -94.5% (active) | -24.4% (active) | -58.4% (active)
5 | N#C/C(=C/c1ccc(Cl)cc1)c1nnc(NC(=O)c2ccc(-n3c(=O)[nH]c4ccccc4c3=O)cc2)s1 | 64.2% | 40% | 84.7% | 73.8% | 38% | 46.4% | 23.5% | 23.6% | 34.9%
6 | O=C1NC(=S)/C(=C/c2cn(-c3ccccc3)nc2-c2ccccc2)S1 | 0.334% (active) | -9.85% (active) | 24.6% | 39.3% | 3.28% (active) | 18.6% | 29.2% | 19.4% | 22.3%
7 | COc1ccc(CCC2NCCc3c(Br)c4c(c(OC)c32)OCO4)cc1 (stereo unspecified) | 31.2% | -19% (active) | -64.5% (active) | 2.69% (active) | 3.82% (active) | 4.11% (active) | -23.2% (active) | 3.9% (active) | -18.1% (active)
8 | Cc1ccc(C(C(=O)NC2CCCCC2)N(Cc2ccccc2Cl)C(=O)c2ccc(CN3CCOCC3)o2)o1 (stereo unspecified) | 99.9% | 152% | 102% | 105% | 95.3% | 89.1% | 94.7% | 99.4% | 84.7%
9 | CCCCC[C@@H]1C/C=C(\C)[C@@H](O)C(C)(C)C(=O)[C@@H](C)/C=C(\C)[C@@H]2C[C@H](O)C[C@](O)(CC(=O)O1)O2 | 13.5% | 18.8% | 24% | 47.3% | 7.53% (active) | 43% | 57.1% | 44.6% | -21.2% (active)
10 | CNc1nc2ccccc2n2c(-c3ccc(O)c(O)c3)cnc12 | 42.2% | -22.3% (active) | -9.22% (active) | 24.6% | 4.34% (active) | 2.74% (active) | 19.9% | -0.402% (active) | 5.66% (active)
11 | CCOC(=O)c1ccc(NC(=S)NC(=O)c2ccc(NC(=O)C(C)C)cc2OC)cc1 | -0.757% (active) | -5.7% (active) | 33.7% | 62.6% | 8.31% (active) | 23.6% | 67.9% | 30.2% | 3.97% (active)
12 | O=C(Nc1ccc(-c2ccc3c(c2)NC(=O)/C3=C\c2ccc[nH]2)cc1)Nc1ccc(Cl)c(Cl)c1 | 18.8% | 40.5% | 62.6% | 16.7% | 9.81% (active) | 35.3% | 83.5% | 8.6% (active) | -16.8% (active)
13 | C[C@@H]1CN(c2ccc3ncc(C#Cc4cncc(C(=O)Nc5ccc(CN6CCN(C)CC6)c(C(F)(F)F)c5)c4)n3n2)C[C@@H](C)O1 | -62.6% (active) | -75.4% (active) | -96.4% (active) | -84.2% (active) | -93.1% (active) | -23.5% (active) | -97% (active) | -66.6% (active) | -95.1% (active)
14 | CCCCNc1ccc2c3c(cccc13)C(=O)N(NCC(O)COc1ccc3c(C)cc(=O)oc3c1)C2=O (stereo unspecified) | 80.8% | 95.8% | 72.2% | 93.1% | 64.6% | 91.9% | 104% | 85.7% | 68.8%
15 | CCCSc1nnc(-c2sc3nc4ccccc4n3c2C)o1 | 102% | 157% | 105% | 108% | 90.3% | 106% | 112% | 101% | 88.9%
16 | COc1ccc(C(=O)c2cc(C(C)=O)c3c(C)cc(C)cn23)cc1 | 48.6% | 25.4% | 49.1% | 82.2% | 35.2% | 19.6% | 76.1% | 71.2% | 59.6%
17 | FC(F)(F)CN1CCN(CCn2c(C(F)(F)F)cc3c(Cl)ncnc32)CC1 | 59.3% | -27.2% (active) | 38.7% | 11.3% | 25.3% | 1.79% (active) | -96.7% (active) | 70.7% | -64% (active)
18 | O=C(NNC(=S)NCCc1ccccc1)c1ccc(OCc2nc3ccc(Cl)cc3[nH]2)cc1 | 39.4% | 61.5% | 84.3% | 129% | 34.2% | 64.3% | 104% | 63% | 61.4%
19 | S=C(NCCc1ccccc1)Nc1ccc(OCc2nc3ccc(Cl)cc3[nH]2)cc1 | 34.9% | 45.9% | 36.6% | 37% | 7.94% (active) | 18.9% | 3.57% (active) | 18.6% | 21.7%
